# Hit rate of the full screen: of about 5,500 compounds, about 2,000 (36%) were called active. Another 18% or so got no clear call; they are omitted. The list shows a part of the results. A number with no mark means an inactive call. Rule as the data show it: active = normalized growth mostly below about 0.91 (no sharp cut-off); inconclusive = no clear call, values can overlap the other calls; inactive = mostly above about 0.92.
# Assay: chemical genetic growth profiling, strain panel (AID 1159580);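 also: tested at 20 µM; growth read once vehicle control cultures reached saturation at 30 °C; 1 = growth at the plate median or of vehicle wells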
# Settings: growth OD
compound,measurement,setting,value
O=c1c(O)c(-c2ccccc2)oc2ccc3occc3c12,normalized growth,"S. cerevisiae deletion strains, locus YJR075W, strain HOC1, stronger effect = lower value",0.861 (active)
same,normalized growth,"S. cerevisiae deletion strains, locus YKL009W, strain mrt4, stronger effect = lower value",0.793 (active)
same,normalized growth,"S. cerevisiae deletion strains, locus YKL068W, stronger effect = lower value",0.962
same,normalized growth,"S. cerevisiae deletion strains, locus YKL085W, strain MDH1 (second series), stronger effect = lower value",0.937
same,normalized growth,"S. cerevisiae deletion strains, locus YKL085W, strain MDH1, stronger effect = lower value",0.937
same,normalized growth,"S. cerevisiae deletion strains, locus YKL160W, strain elf1, stronger effect = lower value",0.687 (active)
same,normalized growth,"S. cerevisiae deletion strains, locus YKL190W, strain CNB1, stronger effect = lower value",0.941
same,normalized growth,"S. cerevisiae deletion strains, locus YKR001C, strain vps1, stronger effect = lower value",0.772 (active)
same,normalized growth,"S. cerevisiae deletion strains, locus YKR026C, strain gcn3, stronger effect = lower value",0.954
same,normalized growth,"S. cerevisiae deletion strains, locus YKR091W, strain srl3, stronger effect = lower value",0.974
same,normalized growth,"S. cerevisiae deletion strains, locus YLL001W, strain dnm1, stronger effect = lower value",0.657 (active)
same,normalized growth,"S. cerevisiae deletion strains, locus YLL026W, stronger effect = lower value",0.867 (active)
same,normalized growth,"S. cerevisiae deletion strains, locus YLL041C, strain sdh2, stronger effect = lower value",0.948
same,normalized growth,"S. cerevisiae deletion strains, locus YLR027C, strain aat2, stronger effect = lower value",0.795 (active)
same,normalized growth,"S. cerevisiae deletion strains, locus YLR039C, strain RIC1, stronger effect = lower value",0.878
same,normalized growth,"S. cerevisiae deletion strains, locus YLR058C, strain SHM2, stronger effect = lower value",0.854 (active)
same,normalized growth,"S. cerevisiae deletion strains, locus YLR102C, strain apc9, stronger effect = lower value",0.912 (active)
same,normalized growth,"S. cerevisiae deletion strains, locus YLR113W, strain HOG1, stronger effect = lower value",0.893
same,normalized growth,"S. cerevisiae deletion strains, locus YLR221C, strain rsa3, stronger effect = lower value",0.844 (active)
same,normalized growth,"S. cerevisiae deletion strains, locus YLR258W, strain gsy2, stronger effect = lower value",0.745 (active)
same,normalized growth,"S. cerevisiae deletion strains, locus YLR262C, strain YPT6 (second series), stronger effect = lower value",0.795 (active)
same,normalized growth,"S. cerevisiae deletion strains, locus YLR262C, strain YPT6, stronger effect = lower value",0.946
same,normalized growth,"S. cerevisiae deletion strains, locus YLR268W, strain sec22, stronger effect = lower value",0.77 (active)
same,normalized growth,"S. cerevisiae deletion strains, locus YLR320W, strain mms22, stronger effect = lower value",0.76 (active)
same,normalized growth,"S. cerevisiae deletion strains, locus YLR330W, strain CHS5, stronger effect = lower value",0.847 (active)
same,normalized growth,"S. cerevisiae deletion strains, locus YLR342W, strain FKS1 (second series), stronger effect = lower value",0.755 (active)
same,normalized growth,"S. cerevisiae deletion strains, locus YLR342W, strain FKS1, stronger effect = lower value",0.796 (active)
same,normalized growth,"S. cerevisiae deletion strains, locus YLR357W, strain rsc2, stronger effect = lower value",0.87
same,normalized growth,"S. cerevisiae deletion strains, locus YLR370C, strain arc18, stronger effect = lower value",0.768 (active)
same,normalized growth,"S. cerevisiae deletion strains, locus YLR371W, strain rom2, stronger effect = lower value",0.655 (active)
same,normalized growth,"S. cerevisiae deletion strains, locus YLR384C, strain iki3, stronger effect = lower value",0.954
same,normalized growth,"S. cerevisiae deletion strains, locus YLR418C, strain cdc73, stronger effect = lower value",0.451 (active)
same,normalized growth,"S. cerevisiae deletion strains, locus YML016C, strain PPZ1, stronger effect = lower value",0.939
same,normalized growth,"S. cerevisiae deletion strains, locus YML032C, strain rad52, stronger effect = lower value",0.685 (active)
same,normalized growth,"S. cerevisiae deletion strains, locus YML120C, strain ndi1, stronger effect = lower value",0.753 (active)
same,normalized growth,"S. cerevisiae deletion strains, locus YML124C, strain tub3, stronger effect = lower value",0.899 (active)
same,normalized growth,"S. cerevisiae deletion strains, locus YMR058W, strain fet3, stronger effect = lower value",0.817 (active)
same,normalized growth,"S. cerevisiae deletion strains, locus YMR078C, strain ctf18, stronger effect = lower value",0.852 (active)
same,normalized growth,"S. cerevisiae deletion strains, locus YMR125W, strain sto1, stronger effect = lower value",0.877 (active)
same,normalized growth,"S. cerevisiae deletion strains, locus YMR129W, stronger effect = lower value",0.88 (active)
same,normalized growth,"S. cerevisiae deletion strains, locus YMR205C, strain PFK2, stronger effect = lower value",0.611 (active)
same,normalized growth,"S. cerevisiae deletion strains, locus YMR223W, strain ubp8, stronger effect = lower value",0.762 (active)
same,normalized growth,"S. cerevisiae deletion strains, locus YMR231W, strain pep5, stronger effect = lower value",1
same,normalized growth,"S. cerevisiae deletion strains, locus YMR263W, strain SAP30, stronger effect = lower value",0.854 (active)
same,normalized growth,"S. cerevisiae deletion strains, locus YMR307W, strain GAS1, stronger effect = lower value",0.687
same,normalized growth,"S. cerevisiae deletion strains, locus YNL067W, strain RPL9B, stronger effect = lower value",0.863 (active)
same,normalized growth,"S. cerevisiae deletion strains, locus YNL071W, strain lat1, stronger effect = lower value",0.363 (active)
same,normalized growth,"S. cerevisiae deletion strains, locus YNL128W, strain TEP1, stronger effect = lower value",0.911
same,normalized growth,"S. cerevisiae deletion strains, locus YNL183C, strain NPR1, stronger effect = lower value",0.884
same,normalized growth,"S. cerevisiae deletion strains, locus YNL209W, strain ssb2, stronger effect = lower value",0.853 (active)
same,normalized growth,"S. cerevisiae deletion strains, locus YNL233W, strain BNI4, stronger effect = lower value",0.693 (active)
same,normalized growth,"S. cerevisiae deletion strains, locus YNL248C, strain rpa49, stronger effect = lower value",0.953
same,normalized growth,"S. cerevisiae deletion strains, locus YNL250W, strain rad50, stronger effect = lower value",0.921
same,normalized growth,"S. cerevisiae deletion strains, locus YNL271C, strain bni1, stronger effect = lower value",0.889 (active)
same,normalized growth,"S. cerevisiae deletion strains, locus YNL298W, strain CLA4, stronger effect = lower value",0.887 (active)
same,normalized growth,"S. cerevisiae deletion strains, locus YNL307C, strain MCK1, stronger effect = lower value",0.521 (active)
same,normalized growth,"S. cerevisiae deletion strains, locus YNL322C, strain KRE1 (second series), stronger effect = lower value",0.814 (active)
same,normalized growth,"S. cerevisiae deletion strains, locus YNL322C, strain KRE1, stronger effect = lower value",0.954
same,normalized growth,"S. cerevisiae deletion strains, locus YNR049C, strain mso1, stronger effect = lower value",0.93
same,normalized growth,"S. cerevisiae deletion strains, locus YNR052C, strain pop2, stronger effect = lower value",0.864 (active)
same,normalized growth,"S. cerevisiae deletion strains, locus YOL012C, strain htz1",1.09
same,normalized growth,"S. cerevisiae deletion strains, locus YOL147C, strain pex11, stronger effect = lower value",0.703 (active)
same,normalized growth,"S. cerevisiae deletion strains, locus YOR001W, strain rrp6, stronger effect = lower value",0.826 (active)
same,normalized growth,"S. cerevisiae deletion strains, locus YOR061W, strain CKA2, stronger effect = lower value",0.935
same,normalized growth,"S. cerevisiae deletion strains, locus YOR069W, strain VPS5, stronger effect = lower value",0.932
same,normalized growth,"S. cerevisiae deletion strains, locus YOR070C, strain gyp1, stronger effect = lower value",0.806 (active)
same,normalized growth,"S. cerevisiae deletion strains, locus YOR080W, strain dia2, stronger effect = lower value",0.889 (active)
same,normalized growth,"S. cerevisiae deletion strains, locus YOR083W, strain WHI5, stronger effect = lower value",0.79 (active)
same,normalized growth,"S. cerevisiae deletion strains, locus YOR106W, strain vam3, stronger effect = lower value",0.737 (active)
same,normalized growth,"S. cerevisiae deletion strains, locus YOR136W, strain idh2, stronger effect = lower value",0.876 (active)
same,normalized growth,"S. cerevisiae deletion strains, locus YOR144C, strain elg1, stronger effect = lower value",0.823 (active)
same,normalized growth,"S. cerevisiae deletion strains, locus YOR184W, strain ser1, stronger effect = lower value",0.557 (active)
same,normalized growth,"S. cerevisiae deletion strains, locus YOR231W, strain MKK1, stronger effect = lower value",0.909
same,normalized growth,"S. cerevisiae deletion strains, locus YOR265W, strain rbl2, stronger effect = lower value",0.85 (active)
same,normalized growth,"S. cerevisiae deletion strains, locus YOR270C, strain vph1, stronger effect = lower value",0.409 (active)
same,normalized growth,"S. cerevisiae deletion strains, locus YOR290C, strain snf2, stronger effect = lower value",0.589 (active)
same,normalized growth,"S. cerevisiae deletion strains, locus YOR316C, strain cot1, stronger effect = lower value",0.881 (active)
same,normalized growth,"S. cerevisiae deletion strains, locus YPL051W, strain arl3, stronger effect = lower value",0.725 (active)
same,normalized growth,"S. cerevisiae deletion strains, locus YPL078C, strain atp4, stronger effect = lower value",0.513 (active)
same,normalized growth,"S. cerevisiae deletion strains, locus YPL106C, strain sse1, stronger effect = lower value",0.769 (active)
same,normalized growth,"S. cerevisiae deletion strains, locus YPL240C, strain hsp82, stronger effect = lower value",0.833 (active)
same,normalized growth,"S. cerevisiae deletion strains, locus YPL241C, strain CIN2, stronger effect = lower value",0.966
same,normalized growth,"S. cerevisiae deletion strains, locus YPL256C, strain CLN2, stronger effect = lower value",0.982
same,normalized growth,"S. cerevisiae deletion strains, locus YPR119W, strain clb2, stronger effect = lower value",0.888 (active)
same,normalized growth,"S. cerevisiae deletion strains, locus YPR141C, strain kar3, stronger effect = lower value",0.956
same,normalized growth,"S. cerevisiae deletion strains, locus YPR163C, strain tif3, stronger effect = lower value",0.72 (active)
same,normalized growth,"S. cerevisiae deletion strains, locus YPR167C, strain met16, stronger effect = lower value",0.851 (active)
same,normalized growth,"S. cerevisiae deletion strains, strain wtn01, stronger effect = lower value",0.757 (active)
same,normalized growth,"S. cerevisiae strains, strain wild type, stronger effect = lower value",0.896 (active)

# Reference: PubChem BioAssay AID1159580 (chemical genetic matrix, 2015)
